Inconclusive results are not listed. Unmarked numbers belong to inactive results. Calls follow the shape of the dose curve; as a rule, active = well fitted cell-killing curve with a large enough effect in the repeat runs; inconclusive = weak or mixed curves, or effect the other way; inactive = no such curve, though single readings can be large or run the other way.
% is scaled to controls: 0 for no effect and ±100 for the full control effect.

This assay can be described thus: qHTS assay to identify small molecule antagonists of the retinoid-related orphan receptor gamma (ROR-gamma) signaling pathway - cell viability counter screen (AID 1159520). Also: nearly all actives have a fitted effect of over 50% in size. Particulars: Tet-on RORgamma CHO cells viability, ATP luminescence, 16 h; series mostly up to 92.4 µM; activity, negative = cytotoxicity: at the top concentration. The source says: U.S. Tox21 Program National Center for Advancing Translational Sciences [NCATS] NIH Chemical Genomics Center [NCGC] U.S. Environmental Protection Agency [EPA] National Institutes of Environmental Health Sciences [NIEHS] National Toxicology Program [NTP] U.S. Food and Drug Administration [FDA] Tox21 Assay Overview: Nuclear steroid hormone receptors are involved in many biological processes including inflammatory responses, cell proliferation, and apoptosis. Environmental factors or compounds disrupting these nuclear receptor pathways and gene expression may promote susceptibility to immunotoxicants and autoimmune diseases. One important group of these expression factors are the retinoid-related orphan receptors. To assess compounds that may interfere with the retinoid-related orphan receptor gamma (ROR-gamma) transcription factor, a cell-based luciferase assay was used. The CHO cell-based assay utilizes a TET-inducible ROR expression factor and ROR response element-LUC reporter gene. Reporter gene activity was induced using Doxycycline Hyclate and measured after 16 hr incubation. Tet-on ROR gamma CHO cells were used to screen against the Tox21 10K compound library for cytotoxicity by measuring the viability of the cells based on the quantitation of the ATP.
Tox21 Assay Protocol Summary: Tet-on ROR gamma CHO cells were dispensed at 1,000 cells in 4 uL of culture medium per well into white wall/solid bottom 1536-well plates using a Multidrop Combi (Thermo Scientific, Waltham, MA) dispenser. Following incubation at 37 C and 5% CO2 for 4 hr, 23 nL of compounds dissolved in DMSO, positive controls or DMSO only were transferred by a Pintool station (Kalypsys, San Diego, CA) and after 2 hr incubation at 37 C, one ul of 1 uM (final concentration) of Doxycycline Hyclate was added to all the wells by using a Flying Reagent Dispenser (FRD) (Aurora Discovery, San Diego, CA). After 16 hr incubation at 37 C and 5% CO2, 5 uL of CellTiter-Glo reagent (Promega Corporation, Madison, WI) was added to each assay plate using FRD. After 30 min incubation at room temperature, luminescence was quantified on a ViewLux plate reader (Perkin Elmer, Waltham, MA).
In general terms: In qHTS, concentration-response curves come from the screen itself.
In the case of `Cc1cc(NC(=O)C2=C(O)c3ccccc3S(=O)(=O)N2C)no1`, the “activity, negative = cytotoxicity” value is -1.14% [at 42.5 µM].

Take `CN=C(NC#N)Nc1ccc(C2=NNC(=O)CC2C)cc1` (stereo not given): the “activity, negative = cytotoxicity” value was -0.0398% [at 42.5 µM].

As to `CC(C)C(=O)OCc1cccc(OC(=O)[C@@H]2N3C(=O)[C@@H](NC(=O)Cc4ccccc4)[C@H]3SC2(C)C)c1`, the “activity, negative = cytotoxicity” value was -3.8% [at 42.5 µM].

For the molecule `CC(C)=O`, the “activity, negative = cytotoxicity” value was 5.67%.

For `CN1CCN(CC(=O)N2c3ccccc3C(=O)Nc3cccnc32)CC1`, the activity, negative = cytotoxicity was 3.19% [at 8.39 µM].

For the molecule `C#CC(C)N(C)C(=O)Nc1ccc(Cl)cc1` (stereo not given), the “activity, negative = cytotoxicity” value was 0.651%.

Take `C=COCCOCCOCCOC=C`: the “activity, negative = cytotoxicity” value is 2.11%.

With `NCCS`, the “activity, negative = cytotoxicity” value is 0.0815% [at 42.5 µM].

`On1nnc2ccccc21`: the “activity, negative = cytotoxicity” value is -8.83%.

On to `O=C(O)C(=O)Cc1ccccc1`, for which the “activity, negative = cytotoxicity” value was 0.811%.

As for `Cc1ccc2c(c1)OCC(=O)CO2`, the “activity, negative = cytotoxicity” value is 0.736%.

`CC(C)N(c1ccccc1)C(C)C`: the “activity, negative = cytotoxicity” value is 1.25%.

Regarding `CCO[Si](CCCS)(OCC)OCC`, the “activity, negative = cytotoxicity” value is -6.64%.

As for `O=P(O)(O)OP(=O)(O)O`, the “activity, negative = cytotoxicity” value was 1.73%.

Turning to `COC(=O)C1CC(=O)C(C(=O)OC)CC1=O` (stereo not given), the activity, negative = cytotoxicity was 6.36% [at 8.39 µM].

`CC(=O)OC(C)OC(=O)C(C)c1ccc(-c2ccccc2)c(F)c1` (stereo not given): the “activity, negative = cytotoxicity” value was -0.743% [at 42.5 µM].

On to `COCCc1ccc(OCC2CO2)cc1` (stereo not given), for which the “activity, negative = cytotoxicity” value is 0.123% [at 42.5 µM].

In the case of `O=C(OCC1(COC(=O)c2cccnc2)CCCC(COC(=O)c2cccnc2)(COC(=O)c2cccnc2)C1O)c1cccnc1`, the “activity, negative = cytotoxicity” value is -1.09% [at 42.5 µM].

For `COc1ccc(-c2cc(=O)c3c(O)cc(O[C@@H]4O[C@H](CO[C@@H]5O[C@@H](C)[C@H](O)[C@@H](O)[C@H]5O)[C@@H](O)[C@H](O)[C@H]4O)cc3o2)cc1O`, the “activity, negative = cytotoxicity” value was 6.58% [at 42.5 µM].

As to `Nc1cccc(O)c1`, the “activity, negative = cytotoxicity” value was -11%.

In the case of `CCCCCCCCC(=O)Cl`, the “activity, negative = cytotoxicity” value was -10.5%.

As for `Cc1ccc(S(=O)(=O)O)c(C)c1`, the “activity, negative = cytotoxicity” value was 10.9%.

As for `Brc1ccc(-c2ccccc2)cc1`, the “activity, negative = cytotoxicity” value was 9.66%.

For the molecule `CC(C)C[C@H](NC(=O)CNC(=O)[C@H](Cc1ccc(O)cc1)NC(=O)[C@H](CO)NC(=O)[C@H](Cc1c[nH]c2ccccc12)NC(=O)[C@H](Cc1cnc[nH]1)NC(=O)[C@@H]1CCC(=O)N1)C(=O)N[C@@H](CCCN=C(N)N)C(=O)N1CCC[C@H]1C(=O)NCC(N)=O` (stereo in doubt), the “activity, negative = cytotoxicity” value was -0.59% [at 42.5 µM].

Turning to `CCOc1cc(NC(C)=O)ccc1C(=O)OC`, the “activity, negative = cytotoxicity” value was 2.44% [at 42.5 µM].

Turning to `CC(=O)CCCCn1c(=O)c2c(ncn2C)n(C)c1=O`, the “activity, negative = cytotoxicity” value is 2.26% [at 42.5 µM].

Regarding `COc1cc(NS(=O)(=O)c2ccc(N)cc2)nc(OC)n1`, the “activity, negative = cytotoxicity” value was -0.696% [at 42.5 µM].

On to `CC(C)C(=O)OCCc1ccccc1`, for which the “activity, negative = cytotoxicity” value was 1.51%.

`CCCCCCN`: the “activity, negative = cytotoxicity” value is -4.61%.

With `Cc1ccccc1OCC(O)CO` (stereo not given), the “activity, negative = cytotoxicity” value was -3.86% [at 42.5 µM].

For the molecule `CC1(C)S[C@@H]2[C@H](N=CN3CCCCCC3)C(=O)N2[C@H]1C(=O)O`, the “activity, negative = cytotoxicity” value is 1.24% [at 42.5 µM].

With `C[C@H](N)[C@H](O)c1cccc(O)c1`, the “activity, negative = cytotoxicity” value is 1.95% [at 42.5 µM].

On to `O=C(OCc1ccccc1)C(=O)OCc1ccccc1`, for which the “activity, negative = cytotoxicity” value was 6.91%.

`COc1ccc(S(=O)(=O)N2c3ccc(Cl)cc3[C@@](O)(c3ccccc3Cl)[C@H]2C(=O)N2CCC[C@@H]2C(N)=O)cc1OC`: the “activity, negative = cytotoxicity” value was 0.374% [at 42.5 µM].

Consider `COC(=O)c1ccccc1C(=O)c1ccc(OCCN2CCCCC2)cc1`, for which the “activity, negative = cytotoxicity” value was 7.1% [at 42.5 µM].

`C=C(C)C(=O)OCC(C)(C)COC(=O)C(=C)C`: the “activity, negative = cytotoxicity” value is -2.81%.

Consider `CC(C)OC(=O)CCCCC(=O)OC(C)C`, for which the “activity, negative = cytotoxicity” value is 1.95%.

For the molecule `COC(=O)[C@@H]1[C@H]2C[C@H]3c4[nH]c5ccccc5c4CCN3C[C@@H]2CC[C@@H]1O`, the “activity, negative = cytotoxicity” value is -2.06% [at 42.5 µM].

As for `O=S(=O)(O)c1ccc2cc(O)c(S(=O)(=O)O)cc2c1`, the “activity, negative = cytotoxicity” value is -6.01%.

With `CCC(C)NC(N)=O` (stereo not given), the “activity, negative = cytotoxicity” value was -7.04%.

These data come from PubChem BioAssay (Tox21).
